FMDV RLuc = shows antiviral activity in FMDV Renilla assay. Potency, µM (titrated, usually from 57.5 µM), without a hit: at the top dose activity change, negative = inhibition, most hits filed as inhibitors. 0.32% of 120,000 active. FMDV replicon cells, Renilla luciferase signal; note: nearly all actives have a fitted effect of over 55% in size
FMDV antiviral = antivirals against foot and mouth disease virus. FMDV antiviral cell assay, firefly luciferase signal. Potency, µM (doses to about 57.5 µM), for inactives: at the top dose activity change, negative = inhibition, hits mostly inhibitors. 0.23% of 120,000 active. AID 1745856; note: nearly all actives have a fitted effect of over 60% in size
The depositor's hits bear a star; ? = inconclusive; ! = not active in a repeat; [ ] = dose if it differs, or a comment. A selection: hits, their analogues and other compounds. The true share with any hit is near 0.4%. Calls come from the whole dose curve. % is set by controls: 0 for no effect and ±100 for the full control effect; potency is the fitted concentration of half-maximal effect.

SMILES	FMDV RLuc	FMDV antiviral
COc1cc(CNC(=O)c2ccc3nc(Cc4ccccc4)oc3c2)cc(OC)c1OC	?	14.1µM*
COc1ccc(-c2cc(C(F)(F)F)nc(S(=O)(=O)CCCC(=O)Nc3ccccc3C(F)(F)F)n2)cc1OC	-9.3%	-15.1%
CCn1c2c(c(=O)n3ncc(C(=O)Nc4ccc(F)c(Cl)c4)c13)CN(Cc1ccc(OC)cc1)CC2	-4.1%	-8.4%
COc1cc(/C=C2\NC(=O)NC2=O)c(Br)cc1OCC(=O)O	-8.0%	-15.3%
CC(C)NS(=O)(=O)c1ccc(Cl)c(C(=O)NCc2ccc(-c3nc4ccccc4s3)o2)c1	14.1µM*	?
Cc1cccc(-n2nnnc2S(C)(=O)=O)c1	?	28.2µM*
Cc1ccc(S(=O)(=O)N2CCN(C(=O)c3cc4cc(C)ccc4nc3C)CC2)cc1	2.6%	13.7%
N#Cc1nc(-c2ccco2)oc1N1CCN(C(=O)c2ccccc2Cl)CC1	0.3%	-8.0%
CSc1cccc(NC(=S)NCCSc2ccc(Cl)cc2)c1	22.1%	?
CCC(NC(=O)C1CC1)C12CC3CC(CC(C3)C1)C2 (centres undefined)	19.1%	9.1%
CCOc1cc(Br)c(/C=C2/NC(=O)NC2=O)cc1OC	?	2.82µM*
O=[N+]([O-])c1ccc(NC(c2ccccc2)c2ccccn2)c2ccncc12 (centres undefined)	-4.5%	-8.1%
COc1ccc2c(C)c(CCC(=O)NCc3ccc(S(=O)(=O)N(C)C)cc3)c(=O)oc2c1	-15.8%	-6.4%
CCCCOC(=O)c1cccc(NC(=O)c2cc3ccccc3o2)c1	-12.9%	8.91µM*
O=C(Nc1ccc(Br)cc1)c1cccc(S(=O)(=O)N2CCc3ccccc32)c1	3.98µM*	31.6µM*
Cc1cc(C)c(S(=O)(=O)N2CCC(C(=O)NCc3csc(-c4ccccc4)n3)CC2)c(C)c1	-12.0%	-25.3%
CCC(Oc1ccc(F)cc1)C(=O)Nc1nc(-c2ccc(F)cc2)ns1 (centres undefined)	?	25.1µM*
CCc1ccccc1Nc1nn2c(=O)c3ccc(C(=O)NC(C)c4ccccc4)cc3nc2s1 (centres undefined)	?	11.2µM*
COc1ccc(CCNC(=O)c2cc(=O)c3ccccc3o2)cc1OC	-12.9%	-20.5%
O=C(Nc1c(Cl)cccc1Cl)C1=C(c2ccccc2)S(=O)(=O)CCO1	15.8µM*	?
COc1cccc(-c2nc(C#N)c(N3CCN(C(=O)c4ccccc4)CC3)o2)c1	-3.3%	30.3%
COc1ccc2cc(C(C)C(=O)NC3CC3)ccc2c1 (centres undefined)	15.9%	25.9%
COc1ccc2c(c1)c(C(C)=O)c(C)n2CCc1ccc(OC)c(OC)c1	-6.2%	-2.6%
CC#CC[N+](C)(C)CCCCCCCCCCCC	?	12.6µM*
O=[N+]([O-])c1ccc(N/N=C/c2c[nH]c3ccccc23)c(S(=O)(=O)Nc2ccc(Cl)cc2)c1	-92.9%	25.1µM*
SMILES	FMDV RLuc	FMDV antiviral
Cc1ccc(-c2cc3ccccn3c2C=O)cc1C	53.7%	237.6%
Cc1ccccc1-n1c(/C=C/c2ccc(O)cc2)nc2ccccc2c1=O	?	8.0%
COc1ccc(NC(=O)C(C)Oc2cc(C)cc(C)c2)c2cccnc12 (centres undefined)	28.2µM*	?
CCOc1ccc(C(=O)Nc2ccc3c(c2)N(C(C)=O)CCC3)cc1OCC	3.7%	?
Oc1ccc2c(c1)OCCOCCOc1cc(O)ccc1OCCO2	10.1%	19.5%
COCCn1c(N2CCCC(C)C2)nc2c1c(=O)[nH]c(=O)n2C (centres undefined)	-0.3%	10.2%
CCOc1ccc(C(=O)Nc2nc(C)cs2)cc1OC	3.6%	1.3%
CCC1CN(C(=O)N2CCC(C(=O)N3CCN(c4cc(C)ccc4C)CC3)CC2)c2ccccc2O1 (centres undefined)	?	20µM*
COc1ccc2cc(COC(=O)C3COc4ccccc4O3)ccc2c1 (centres undefined)	12.2%	0.0%
CCn1c(C)c(C(=O)NCc2ccccc2)c2cc(OC)ccc21	39.7%	16.7%
Cc1cc(Cl)ccc1OC(C)C(=O)Oc1ccc(-c2ccc(C#N)cc2)cc1 (centres undefined)	0.0%	0.0%
Cc1cc(N2CCOCC2)nc(Nc2ccc(NC(=O)c3ccccc3)cc2)n1	-17.9%	-21.0%
C=C(C)COc1ccc2c(C)c(CCC(=O)NCc3ccc(S(N)(=O)=O)cc3)c(=O)oc2c1	7.08µM*	4.47µM*
NS(=O)(=O)c1ccc(NC(=O)c2ccc3c(c2)CCN3S(=O)(=O)c2ccccc2)cc1	64.9%	-9.2%
Cc1cc(C(C#N)c2ccc(Cl)cc2)c(Cl)cc1NC(=O)c1cc(I)cc(I)c1O (centres undefined)	11.2µM*	-31.2%[11.5 µM]
COc1ccc(OC)c2c1cc(C(=O)NCCC(=O)Nc1ccc3c(c1)OCCO3)n2C	-4.7%	70.3%
CCCCn1nnnc1CSc1nnc(-c2ccccc2)n1-c1ccccc1	6.9%	-4.3%
O=C(/C=C/c1ccccn1)Nc1cccc(OC2CCCC2)c1	-1.5%	83.1%
CC(C)CNC(=O)c1cc2cc(N(C)S(C)(=O)=O)ccc2s1	?	43.7%
NS(=O)(=O)c1ccc(N/N=C/c2cccc(Cl)c2)c([N+](=O)[O-])c1	5.2%	1.0%
CC(=O)c1c(C)[nH]c(C(=O)OC(C)c2nnc(-c3cccc(C)c3)o2)c1C (centres undefined)	0.0%	-26.7%
CCn1c2c(c(=O)n3ncc(C(=O)N4CCN(c5ccc(Cl)cc5)CC4)c13)CN(Cc1ccc(OC)cc1)CC2	22.4µM*	?
CC(=O)N1CCCc2ccc(NC(=O)c3ccc(C(F)(F)F)cc3)cc21	0.7%	3.16µM*
Cc1cc(-c2csc(N3CCN(C)CC3)n2)c(C)n1NC(=O)c1nn(C)c(=O)c2ccccc12	-12.3%	4.6%
CCc1ccccc1Nc1nn2c(=O)c3ccc(C(=O)NCCc4ccccc4)cc3nc2s1	0.0%	0.0%
SMILES	FMDV RLuc	FMDV antiviral
CC(C)NC(=O)/C(C#N)=C\c1cccc(/C=C(/C#N)C(=O)NC(C)C)c1	-33.9%	28.2µM*
COc1ccc(C(=O)/C(C#N)=C\c2cc(Br)ccc2OC)cc1	9.0%	0.5%
COc1cc(CNC(=O)c2ccc3nc(CCc4ccccc4)oc3c2)cc(OC)c1OC	15.0%	-23.5%
CN1CCN(c2ccc(C#N)cc2)CC1	13.0%[1.06 µM]	2.82µM*
Cc1ccc(NC(=O)C2CCCCC2)cc1	1.1%	197.4%
CCOC(=O)C1CCCN(S(=O)(=O)c2ccc3c(c2)CCCN3C(C)=O)C1 (centres undefined)	150.7%	-31.9%
Cc1[nH]c2ccccc2c1C1c2ccccc2C(=O)N1CCC(=O)N1CCN(c2ccccc2)CC1 (centres undefined)	50.3%	-18.9%
CCOc1ccc(Oc2ccc(Cl)cc2NC(=O)Cn2cnc3c2c(=O)n(C)c(=O)n3C)cc1	-4.1%	5.1%
CCc1cc2c(=O)c(Oc3ccc(F)cc3)c(C(F)(F)F)oc2cc1OC(C)=O	10µM*	14.1µM*
C=CCNc1nc2c(c(=O)n(C)c(=O)n2C)n1CCC(C)C	15.8µM*	28.2µM*
Cc1cccc2c(C(=O)O)cc(-c3ccc(Cl)s3)nc12	-10.9%	13.9%
O=C(Nc1ccc(Oc2ccccc2)cc1)c1cccc(CN2CCCC2=O)c1	7.94µM*	?
O=S(=O)(Nc1nc2ccccc2nc1Nc1ccc(F)cc1)c1cccc(Cl)c1	?	6.31µM*
COc1ccccc1OC(C)C(=O)Nc1ccc(OC)c2ncccc12 (centres undefined)	17.7%	13.9%
CC(C)Sc1nc2c(c(=O)n(C)c(=O)n2C)n1Cc1ccccc1Cl	-7.6%	3.4%
Cc1ccc2nc(C)c(C(=O)N3CCN(Cc4ccccc4C)CC3)cc2c1	15.8µM*	15.8µM*
O=C(Nc1cc(Cl)ccc1Cl)C12CC3CC(CC(C3)C1)C2	-5.4%	12.3%

Bioassay records as filed in PubChem BioAssay.
